From PubChem BioAssay come the findings set out here.

Assay [1] deals with Nuclear receptor coactivator 3 (Homo sapiens) (UniProt Q9Y6Q9). The experiment in a line: NCOA3 GAL4-fusion reporter inhibition – cell-based, luminescence, quadruplicate, confirmation (AID 588792).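 Also: 0% = DMSO treated cells and 100% = gossypol at 36 µM.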 The note with it: HEK293 GAL4-SRC3 luciferase reporter, at 3.6 µM, stronger effect = higher value.
Assay [2] has as its system transactivating tegument protein VP16 (Human herpesvirus 1), Gal4-VP16 luciferase reporter. The experiment in a line: repression of VP16-driven luciferase reporter – cell-based, luminescence, high throughput, counter-screen for SRC3 inhibitor project (AID 588794; in the data active = inhibition above about 30%). The note with it: mammalian cells, at 3.6 µM, stronger effect = higher value.
Assay [3] addresses Nuclear receptor coactivator 1 (Homo sapiens) (UniProt Q15788). The assay can be described thus: NCOA1 GAL4-fusion reporter inhibition – cell-based, luminescence, quadruplicate, confirmation (AID 588820;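 active = mean inhibition above 46.68%, the untreated control wells mean plus 3 SD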;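 also: 0% = DMSO wells and 100% = gossypol 36 µM treated wells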). The note with it: HEK293 GAL4-SRC1 luciferase reporter, at 3.6 µM, stronger effect = higher value.
Assay [4] in a line: repression of VP16-driven luciferase reporter – cell-based, luminescence, high throughput, counter-screen for SRC1 inhibitor project (AID 588824; in the data active = inhibition above about 25%). The note with it: cell-based VP16 transactivation luciferase luminescence; at 3.6 µM; stronger effect = higher value.
The nature of assay [5]: StAR promoter reporter inhibitors, counter-screen for LRH-1 inverse agonist project, cell-based, luminescence, high throughput (AID 651611; in the data active = inhibition above about 28%). The note with it: StAR promoter luciferase reporter counterscreen, at 3.6 µM, stronger effect = higher value.
In assay [6] the target is Nuclear receptor subfamily 5 group A member 2 (Homo sapiens) (UniProt O00482). The assay can be described thus: NR5A2 activity suppression in reporter cells – cell-based, luminescence, confirmation (AID 651613; in the data active = inhibition above about 42%;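 also: HEK293T cells co-transfected with LRH-1 and StAR promoter luciferase reporter; 0% = vehicle wells and 100% = parental cells lacking receptor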). The note with it: cell-based LRH-1 luciferase reporter, inverse agonism; at 3.6 µM; stronger effect = higher value.
Chain of Nuclear receptor subfamily 5 group A member 2 (Homo sapiens) (O00482 whole entry, looked up): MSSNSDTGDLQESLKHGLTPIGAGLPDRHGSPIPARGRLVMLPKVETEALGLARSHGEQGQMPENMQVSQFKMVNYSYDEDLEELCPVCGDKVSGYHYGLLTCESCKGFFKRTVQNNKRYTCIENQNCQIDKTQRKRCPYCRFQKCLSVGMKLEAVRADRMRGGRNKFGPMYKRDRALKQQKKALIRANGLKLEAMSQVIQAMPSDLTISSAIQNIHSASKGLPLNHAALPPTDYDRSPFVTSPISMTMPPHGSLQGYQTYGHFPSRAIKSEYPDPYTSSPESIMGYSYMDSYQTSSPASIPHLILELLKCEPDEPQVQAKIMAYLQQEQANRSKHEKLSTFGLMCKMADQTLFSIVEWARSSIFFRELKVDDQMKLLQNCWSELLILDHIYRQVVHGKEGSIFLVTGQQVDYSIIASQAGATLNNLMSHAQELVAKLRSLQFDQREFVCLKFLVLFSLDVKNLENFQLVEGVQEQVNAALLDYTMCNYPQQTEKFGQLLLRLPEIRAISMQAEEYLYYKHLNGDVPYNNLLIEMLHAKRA
Assay [7] deals with Steroidogenic factor 1 (Homo sapiens) (UniProt Q13285). The experiment in a line: inverse agonism at SF1 nuclear receptor – cell-based, luminescence, high throughput, counter-screen for LRH-1 inverse agonist project (AID 651614; in the data active = inhibition above about 44%;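 also: cells cotransfected with StAR promoter reporter and SF1 expression vector; 0% = vehicle on cells with receptor and 100% = vehicle on cells lacking receptor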). The conditions noted are these: cell-based SF1 luciferase reporter, at 3.6 µM, stronger effect = higher value.
Chain of Steroidogenic factor 1 (Homo sapiens) (Q13285 whole entry, looked up, the tested form may be a part): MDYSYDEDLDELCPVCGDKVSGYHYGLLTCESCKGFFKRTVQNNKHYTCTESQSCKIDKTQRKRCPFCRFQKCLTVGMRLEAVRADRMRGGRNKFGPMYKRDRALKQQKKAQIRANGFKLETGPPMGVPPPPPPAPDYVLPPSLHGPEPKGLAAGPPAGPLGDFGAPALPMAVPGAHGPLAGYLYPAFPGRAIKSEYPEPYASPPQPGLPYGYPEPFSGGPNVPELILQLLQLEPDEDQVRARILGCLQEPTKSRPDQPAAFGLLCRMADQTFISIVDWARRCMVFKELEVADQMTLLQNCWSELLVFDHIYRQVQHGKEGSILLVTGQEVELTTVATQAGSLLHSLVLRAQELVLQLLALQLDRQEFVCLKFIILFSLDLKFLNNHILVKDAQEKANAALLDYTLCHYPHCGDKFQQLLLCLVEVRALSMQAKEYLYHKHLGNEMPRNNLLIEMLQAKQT
A short description of assay [8]: compounds suppressing VP16-driven luciferase signal – cell-based, luminescence, high throughput, counter-screen for LRH-1 inverse agonist project (AID 651615; in the data active = inhibition above about 33%). The conditions noted are these: Gal4-VP16 luciferase reporter cells, at 3.6 µM, stronger effect = higher value.
The target of assay [9] is Photoreceptor-specific nuclear receptor (Homo sapiens) (UniProt Q9Y5X4). The assay can be described thus: retest of NR2E3-NCOR disrupting agonists – cell-based, luminescence, CHO-S two-hybrid, confirmation (AID 624378;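 active = average inhibition above a cutoff equal to the mean inhibition of all tested compounds plus one SD, cut at about 70% in these data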;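 also: 0% = DMSO in NR2E3 cells and 100% = DMSO in cells lacking NR2E3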). The conditions noted are these: CHO-S mammalian two-hybrid NR2E3-NCOR, luciferase luminescence; at 3.98 µM; stronger effect = higher value.
Chain of Photoreceptor-specific nuclear receptor (Homo sapiens) (Q9Y5X4 whole entry, looked up): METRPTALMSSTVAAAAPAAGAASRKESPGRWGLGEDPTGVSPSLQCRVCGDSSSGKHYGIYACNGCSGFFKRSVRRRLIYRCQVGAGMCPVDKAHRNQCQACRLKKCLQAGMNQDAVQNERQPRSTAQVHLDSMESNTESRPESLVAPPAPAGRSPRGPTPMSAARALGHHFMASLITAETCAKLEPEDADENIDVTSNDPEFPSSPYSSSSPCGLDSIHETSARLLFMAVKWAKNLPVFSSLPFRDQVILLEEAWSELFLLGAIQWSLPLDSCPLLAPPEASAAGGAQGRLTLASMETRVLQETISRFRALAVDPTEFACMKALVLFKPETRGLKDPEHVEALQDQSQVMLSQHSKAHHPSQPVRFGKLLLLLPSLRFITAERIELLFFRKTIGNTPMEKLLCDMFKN
Assay [10] is described as follows: nonselective effects on VP16 transactivation – cell-based, luminescence, CHO-S, high throughput, counter-screen for NR2E3 agonist project, confirmation (AID 624379;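 active = mean inhibition above a cutoff equal to the average over all tested compounds plus one standard deviation, cut at about 70% in these data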;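 also: luciferase from a UAS reporter driven by GAL4-VP16 transactivation; 0% = DMSO with VP16-transfected cells and 100% = DMSO with cells lacking VP16; higher means less reporter light so more repression of VP16 activity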). The note with it: CHO-S GAL4-VP16 luciferase reporter, at 3.98 µM, stronger effect = higher value.

Values without a mark were called inactive. The list shows a part of the results. The source made the active and inactive calls.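 The calls were made as follows, unless noted: active = mean inhibition over 43.08%, the solvent-only control mean plus 3 SD; inactive = the rest.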

Chain of Nuclear receptor coactivator 1 (Homo sapiens) (Q15788 whole entry, looked up, the tested form may be a part): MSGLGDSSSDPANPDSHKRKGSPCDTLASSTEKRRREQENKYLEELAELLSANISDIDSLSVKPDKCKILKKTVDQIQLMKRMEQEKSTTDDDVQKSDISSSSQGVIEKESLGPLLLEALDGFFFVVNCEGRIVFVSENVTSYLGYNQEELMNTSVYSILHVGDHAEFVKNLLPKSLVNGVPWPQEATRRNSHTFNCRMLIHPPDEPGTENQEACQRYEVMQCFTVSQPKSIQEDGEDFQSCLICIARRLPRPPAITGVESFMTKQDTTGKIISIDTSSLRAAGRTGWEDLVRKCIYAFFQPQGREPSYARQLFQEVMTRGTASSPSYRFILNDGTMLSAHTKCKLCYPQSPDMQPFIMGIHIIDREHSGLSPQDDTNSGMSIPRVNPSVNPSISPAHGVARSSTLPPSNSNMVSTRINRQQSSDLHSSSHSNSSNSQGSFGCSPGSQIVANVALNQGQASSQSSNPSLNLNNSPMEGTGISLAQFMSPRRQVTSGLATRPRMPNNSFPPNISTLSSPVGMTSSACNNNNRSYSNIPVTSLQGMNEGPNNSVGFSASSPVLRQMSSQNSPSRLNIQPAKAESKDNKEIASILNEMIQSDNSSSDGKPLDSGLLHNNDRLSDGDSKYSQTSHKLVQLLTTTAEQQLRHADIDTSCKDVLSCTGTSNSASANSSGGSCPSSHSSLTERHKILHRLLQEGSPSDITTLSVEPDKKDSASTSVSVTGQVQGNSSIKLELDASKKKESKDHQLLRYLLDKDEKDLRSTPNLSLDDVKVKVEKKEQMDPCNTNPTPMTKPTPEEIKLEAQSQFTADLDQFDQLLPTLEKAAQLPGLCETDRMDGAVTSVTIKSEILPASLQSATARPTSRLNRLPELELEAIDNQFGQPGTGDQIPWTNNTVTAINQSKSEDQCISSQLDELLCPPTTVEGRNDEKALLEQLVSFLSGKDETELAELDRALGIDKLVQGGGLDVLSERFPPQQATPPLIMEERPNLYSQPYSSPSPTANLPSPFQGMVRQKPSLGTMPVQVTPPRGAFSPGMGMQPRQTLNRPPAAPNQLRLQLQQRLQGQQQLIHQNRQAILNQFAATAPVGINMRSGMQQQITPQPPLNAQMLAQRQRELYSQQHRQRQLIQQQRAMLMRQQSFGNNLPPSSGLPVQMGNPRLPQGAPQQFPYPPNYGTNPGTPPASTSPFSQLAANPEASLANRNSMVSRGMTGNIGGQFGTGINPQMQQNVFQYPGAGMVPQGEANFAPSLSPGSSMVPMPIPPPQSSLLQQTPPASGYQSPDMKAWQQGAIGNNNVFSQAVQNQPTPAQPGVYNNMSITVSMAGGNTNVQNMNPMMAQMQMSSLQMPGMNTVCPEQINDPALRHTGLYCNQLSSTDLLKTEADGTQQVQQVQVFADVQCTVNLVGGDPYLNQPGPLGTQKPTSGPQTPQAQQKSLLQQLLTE
Chain of Nuclear receptor coactivator 3 (Homo sapiens) (Q9Y6Q9 whole entry, looked up, the tested form may be a part): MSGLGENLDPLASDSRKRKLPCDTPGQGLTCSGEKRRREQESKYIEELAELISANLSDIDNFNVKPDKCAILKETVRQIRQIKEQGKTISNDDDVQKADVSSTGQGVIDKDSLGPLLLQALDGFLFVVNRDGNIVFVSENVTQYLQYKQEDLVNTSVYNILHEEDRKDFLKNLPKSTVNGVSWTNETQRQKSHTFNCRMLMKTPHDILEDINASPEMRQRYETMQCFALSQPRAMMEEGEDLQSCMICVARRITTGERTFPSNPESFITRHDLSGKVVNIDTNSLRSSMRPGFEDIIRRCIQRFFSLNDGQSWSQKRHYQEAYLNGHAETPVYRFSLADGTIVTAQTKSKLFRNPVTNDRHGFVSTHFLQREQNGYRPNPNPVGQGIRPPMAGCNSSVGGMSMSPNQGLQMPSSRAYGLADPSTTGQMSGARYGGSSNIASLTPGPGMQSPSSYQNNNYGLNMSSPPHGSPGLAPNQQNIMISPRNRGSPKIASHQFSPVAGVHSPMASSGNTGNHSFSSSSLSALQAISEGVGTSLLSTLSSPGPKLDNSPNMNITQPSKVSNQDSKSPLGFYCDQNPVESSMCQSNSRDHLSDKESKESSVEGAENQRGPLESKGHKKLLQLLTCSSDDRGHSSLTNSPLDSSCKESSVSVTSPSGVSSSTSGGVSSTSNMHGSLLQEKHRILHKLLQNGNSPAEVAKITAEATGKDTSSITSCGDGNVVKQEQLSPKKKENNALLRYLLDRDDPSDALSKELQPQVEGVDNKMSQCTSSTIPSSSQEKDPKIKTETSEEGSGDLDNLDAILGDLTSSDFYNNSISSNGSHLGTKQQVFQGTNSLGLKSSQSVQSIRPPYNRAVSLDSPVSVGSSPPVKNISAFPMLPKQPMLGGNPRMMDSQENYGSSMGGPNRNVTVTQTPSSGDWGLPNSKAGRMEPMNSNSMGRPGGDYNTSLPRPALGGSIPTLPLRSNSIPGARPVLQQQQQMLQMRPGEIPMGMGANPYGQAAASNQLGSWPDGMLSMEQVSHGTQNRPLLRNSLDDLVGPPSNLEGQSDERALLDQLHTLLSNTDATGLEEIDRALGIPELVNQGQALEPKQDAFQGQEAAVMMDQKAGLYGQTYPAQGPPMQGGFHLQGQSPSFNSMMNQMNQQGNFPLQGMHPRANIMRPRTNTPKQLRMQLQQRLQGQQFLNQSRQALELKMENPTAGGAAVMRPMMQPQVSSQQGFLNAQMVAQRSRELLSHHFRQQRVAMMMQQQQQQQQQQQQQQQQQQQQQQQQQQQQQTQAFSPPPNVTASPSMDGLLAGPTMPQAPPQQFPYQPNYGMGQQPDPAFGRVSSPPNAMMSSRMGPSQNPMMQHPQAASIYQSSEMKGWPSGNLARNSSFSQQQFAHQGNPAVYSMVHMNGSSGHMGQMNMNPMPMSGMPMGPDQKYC

As to `O=c1[nH]c2ccccc2n1C1CCN(C(c2nnnn2-c2ccc3c(c2)OCCO3)C2CC2)CC1` (configuration not stated), the inhibition in [1] is 25.1%; in [2], 23.5%; in [3] it was -8.7%; in assay [4], 22%.
On to `Cc1cc(C)n(-c2ccc(NN=C(C#N)C#N)cc2)n1`, for which the inhibition in assay [1] is 43.3% (active); in [2] it was 61.8% (active).
For the molecule `COc1cccc(C(c2nnnn2-c2ccc3c(c2)OCCO3)N2CCC(n3c(=O)[nH]c4ccccc43)CC2)c1OC` (configuration not stated), the inhibition in assay [1] was 26.6%; in assay [2], 35.9% (active); in assay [3] it was -22.4%; in assay [4], 24.7%.
`CC1=C(N2CC2)C(=O)C(CO)=C(N2CC2)C1=O`: the inhibition in assay [1] is 96.1% (active); in assay [2], 91.2% (active); in assay [3], 86.1% (active); in assay [4] it was 93% (active).
With `COc1ccc(-n2nnnc2C(c2cccc3ccccc23)N2CCC(n3c(=O)[nH]c4ccccc43)CC2)cc1` (configuration not stated), the inhibition in [1] was -24.1%; in [2], 4.21%.
Turning to `COc1cccc(C(c2nnnn2Cc2ccccc2)N2CCC(n3c(=O)[nH]c4ccccc43)CC2)c1OC` (configuration not stated), the inhibition in assay [1] was 25.4%; in assay [2] it was 8.5%; in assay [3], -25.2%; in assay [4] it was 20.2%.
As for `O=c1[nH]c2ccccc2n1C1CCN(C(c2nnnn2Cc2ccccc2)C2CC2)CC1` (configuration not stated), the inhibition was 22.8% in assay [1] and 20.9% in [2].
In the case of `O=C1/C(=C/c2ccccc2)C[C@@]2(O)[C@H]3Cc4ccc(O)c5c4[C@@]2(CCN3CC2CC2)C1O5` (some centres not stated), the inhibition in assay [1] is 92.8% (active); in [2] it was 73.1% (active); in [3] it was 85.4% (active); in [4], 73.2% (active).
Take `Cc1cccc(C)c1-n1nnnc1C(CCc1ccccc1)N1CCC(n2c(=O)[nH]c3ccccc32)CC1` (configuration not stated): the inhibition in assay [1] is 40.6%; in [2], 49.2% (active); in assay [3] it was 20.7%; in assay [4], 51.8% (active).
Take `Cc1ccc(N=C(/N=C(\N)N[N+](=O)[O-])Nc2ccc(C)cc2)cc1`: the inhibition in assay [1] is -0.99%; in assay [2] it was 1.74%.
Take `CC/C(=N\Nc1ccccc1)c1c(O)[nH]c(=O)[nH]c1=O`: the inhibition in assay [1] was 14.7%; in [2] it was 20.4%.
In the same order, the values of `CCn1c(O)c(C=NCCN2CCOCC2)c(=O)n(CC)c1=S` are 9.7% and 7.94%.
In the same order, the values of `CCCCNS(=O)(=O)c1ccc(OCC(=O)N2CCN(Cc3ccc4c(c3)OCO4)CC2)cc1` are 10.7% and 26.6%.
Regarding `CCCNC(=O)N1[C@H]2CC[C@@H]1C(C(=O)OC)=C(c1ccc(OC(F)(F)F)cc1)C2`, the inhibition was 14.2% in [1] and -7.81% in assay [2].
Take `CC[C@@]1(O)C(=O)OCc2c1cc1n(c2=O)Cc2cc3c(NC(=O)CN)cccc3nc2-1`: the inhibition in assay [1] was 61.8% (active); in assay [2], 9.37%; in [3], 55.3% (active); in assay [4], -2.11%; in [5], 42.7% (active); in assay [6] it was 70% (active). For the same molecule, the inhibition in assay [7] is 59.3% (active); in assay [8], 9.93%.
Take `COC(=O)[C@]12OC[C@]34C([C@@H](O)[C@@H]1O)[C@]1(C)CC(=O)C(O)=C(C)[C@@H]1C[C@H]3OC(=O)[C@H](O)[C@@H]24` (some centres not stated): the inhibition is 71.6% (active) in [1], 64.2% (active) in assay [2], -32.4% in [3] and 68.8% (active) in [4].
With `C[C@@H]1O[C@@H](O[C@H]2C[C@@H](O)[C@]3(CO)[C@@H]4C(CC[C@]3(O)C2)[C@@]2(O)CC[C@H](C3COC(=O)C3)[C@@]2(C)C[C@H]4O)[C@H](O)[C@H](O)[C@H]1O` (some centres not stated), the inhibition in assay [1] was 87.8% (active); in assay [2], 47.1% (active); in assay [3], 5.8%; in [4], 54.1% (active); in assay [5], 92% (active); in [6], 100% (active). In addition, the inhibition in assay [7] was 85.2% (active); in assay [8], 56.4% (active).
Consider `N=c1c2c(n(Cc3ccc(Cl)cc3Cl)c3c1CCC3)CCCC2`, for which the inhibition was 43.5% (active) in assay [1], 62.9% (active) in [2], 41.2% in [3] and 63.4% (active) in [4].
Consider `O=c1[nH]c2ccccc2n1C1CCN(C(c2ccccc2)c2nnnn2Cc2ccccc2)CC1` (configuration not stated), for which the inhibition in assay [1] was 64.1% (active); in [2] it was 16.8%; in assay [3], -21.5%; in [4] it was 15.1%; in [9] it was 30.7%; in [10] it was 4.07%.
As for `CCC(C)C(NC(=O)CCCNC(=O)CCC(=O)OC1O[C@H]2OC3(C)CC[C@H]4[C@H](C)CCC(C1C)C24OO3)C(=O)O` (some centres not stated), the inhibition was 52.4% (active) in [1]; 77.5% (active) in [2]; 45% in assay [3]; 76.4% (active) in [4]; 71.9% (active) in assay [5]; 101% (active) in assay [6]. The inhibition in [7] is 89.8% (active); in [8] it was 82.9% (active).
For the molecule `CC1=CC2OC3CC4OC(=O)C=CC=CC(=O)OCCC(C)C(O)C(=O)OCC2(CC1O)C4(C)C31CO1` (configuration not stated), the inhibition in [1] was 98% (active); in [2] it was 96.8% (active); in assay [3], 96.8% (active); in assay [4], 95.6% (active).
